# Experimental data: PubChem BioAssay (EPA / NIEHS)
# Records with an inconclusive call do not appear. Activity calls are given as the source filed them. Rule for the calls: active = hit-call score of the fitted dose curve at least 0.9, where 1 is the maximum; inconclusive = response in the unintended direction; inactive = score below 0.9.
# Biological target: Cellular tumor antigen p53 (Homo sapiens) (UniProt P04637)
# Experiment: TOX21_p53_BLA_p4_ratio: Tox21 HCT-116 p53 Agonism Beta-lactamase Assay, Ratio, Phase 4 (AID 2283601)
# Summary of the method: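 Signal is the blue/green (460nm/530nm) ratio of cleaved versus uncleaved CCF4-AM substrate, read after 2 h substrate loading. Cells were HCT116 carrying the p53-responsive beta-lactamase reporter, dosed 16 h at 37C, 5% CO2; CellTiter-Glo measured in parallel.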
# Cellular tumor antigen p53 (Homo sapiens), sequence (P04637 whole entry, looked up): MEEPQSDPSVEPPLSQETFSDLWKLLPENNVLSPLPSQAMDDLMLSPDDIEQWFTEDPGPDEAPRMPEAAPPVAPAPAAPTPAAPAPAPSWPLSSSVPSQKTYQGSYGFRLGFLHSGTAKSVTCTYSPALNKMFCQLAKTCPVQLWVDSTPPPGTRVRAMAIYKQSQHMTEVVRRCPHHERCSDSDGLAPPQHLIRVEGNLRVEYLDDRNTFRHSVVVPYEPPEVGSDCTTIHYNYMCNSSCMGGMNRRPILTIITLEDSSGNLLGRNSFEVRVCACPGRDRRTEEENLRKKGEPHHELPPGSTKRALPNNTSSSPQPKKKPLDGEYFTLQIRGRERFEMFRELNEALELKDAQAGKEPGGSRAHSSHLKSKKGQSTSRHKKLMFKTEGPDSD
Structure (SMILES),outcome,AC50
CCN(CC)c1c([N+](=O)[O-])cc(C(F)(F)F)c(N)c1[N+](=O)[O-],inactive,–
COP(=O)(OC)Oc1ccc([N+](=O)[O-])cc1,inactive,–
CC(C)OC(=O)C(O)(c1ccc(Cl)cc1)c1ccc(Cl)cc1,–,69.8 µM (active)
CC(=O)[O][Pb]([c]1ccccc1)([c]1ccccc1)[c]1ccccc1,–,32.5 µM (active)
OC(c1ccc(F)cc1)(c1cncnc1)c1ccccc1Cl (stereo unspecified),inactive,–
N#Cc1sc2c(=O)c3ccccc3c(=O)c=2sc1C#N,–,6.18 µM (active)
IC(I)=C(I)I,–,13.9 µM (active)
[Hg+2].[I-].[I-],–,33 µM (active)

# System: not listed separately
# Experiment: CCTE_Harrill_HTTr_CellCount_MCF7: CCTE's Cell Proliferation Assessment for the High-Throughput Transcriptomics (HTTr) Platform, Harrill Lab (AID 2284012);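 note: cells exposed to compound for six hours; intended direction is loss of nuclei count meaning fewer cells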
# Summary of the method: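 MCF-7 cells were exposed for 6 h to an eight-point dilution series; Hoechst-labeled nuclei were counted by high content imaging. Curves were fitted bidirectionally against DMSO as negative control and baseline, with signal loss indicating reduced cell count.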
row,Structure (SMILES),outcome
1,CC(Oc1ccc(Oc2ncc(C(F)(F)F)cc2Cl)cc1)C(=O)O (stereo unspecified),inactive
2,OC(c1ccc(F)cc1)(c1cncnc1)c1ccccc1Cl (stereo unspecified),inactive
3,N#Cc1sc2c(=O)c3ccccc3c(=O)c=2sc1C#N,inactive
